Compound activity: PubChem BioAssay, National Center for Advancing Translational Sciences (NCATS)
The list is not random: actives were taken first. Their share in the collection is about 1.6%.
RXFP1 agonist: agonists of human relaxin receptor RXFP1. Q9HBX9. HEK293T-RXFP1 cAMP TR-FRET, 30 min; response scale: percent of porcine relaxin response, buffer zero. Potency, µM (titrated, usually from 57.5 µM), for inactives: at the top dose activation, actives largely listed as activators. 370,000 tested, 0.3% active. AID 2676; active = well fitted activation curve with a large enough effect; inconclusive = small, poorly fitted or top-dose-only effect; also: potency is read from the fitted curve at half-maximal effect; % is scaled to controls: 0 for no effect and ±100 for the full control effect; nearly all actives have a fitted effect of over 60% in size
Target sequence (Q9HBX9 whole entry, looked up): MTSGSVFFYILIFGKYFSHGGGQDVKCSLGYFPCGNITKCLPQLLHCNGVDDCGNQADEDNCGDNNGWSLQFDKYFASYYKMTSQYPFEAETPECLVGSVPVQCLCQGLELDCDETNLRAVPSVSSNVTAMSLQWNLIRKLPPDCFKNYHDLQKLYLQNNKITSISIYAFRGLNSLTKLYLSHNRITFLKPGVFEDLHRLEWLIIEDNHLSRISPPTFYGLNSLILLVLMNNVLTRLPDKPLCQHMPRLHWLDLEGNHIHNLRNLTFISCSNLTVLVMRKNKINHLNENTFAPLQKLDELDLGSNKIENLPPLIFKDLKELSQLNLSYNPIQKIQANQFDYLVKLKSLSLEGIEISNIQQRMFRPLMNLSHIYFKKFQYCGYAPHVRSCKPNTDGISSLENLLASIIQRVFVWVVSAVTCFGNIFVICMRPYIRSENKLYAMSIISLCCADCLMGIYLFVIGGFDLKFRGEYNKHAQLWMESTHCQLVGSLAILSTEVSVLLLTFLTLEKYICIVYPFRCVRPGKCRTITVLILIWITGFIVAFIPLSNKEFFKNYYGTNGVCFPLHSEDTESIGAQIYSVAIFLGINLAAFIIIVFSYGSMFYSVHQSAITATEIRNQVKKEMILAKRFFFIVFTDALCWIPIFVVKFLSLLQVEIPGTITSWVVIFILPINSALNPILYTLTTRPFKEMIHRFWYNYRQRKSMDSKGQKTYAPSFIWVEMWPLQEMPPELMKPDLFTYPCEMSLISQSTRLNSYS
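HEK293 cells stably expressing RXFP1, treated 30 min at 37C with compounds plus PDE4 inhibitor Ro 20174; cAMP measured by HTRF TR-FRET. Normalized to buffer and 29 nM porcine relaxin; EC50 by Hill fit.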
Giardia kill: kills Giardia lamblia. Giardia lamblia trophozoite viability. activity change, % at 7.66 µM, hits read low. AID 540267. 340,000 tested, 0.15% active; in the data active = activity change below about -80%; inconclusive = between about -30% and that limit;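 also: parasites exposed to compound for two days anaerobically before the ATP read; % is scaled to controls: 0 for no effect and ±100 for the full control effect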
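Killing of trophozoites was scored by loss of ATP luminescence after a 48 hrs anaerobic exposure to compounds at 37 deg C, using 100 cells per well.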
gsp ag: activates gsp, the McCune-Albright syndrome mutation | Potency, µM (top dose mostly 76.9 µM), inactives show at the top dose activation (cAMP increase), actives largely listed as activators | gsp mutant cells, cAMP HTRF, 30 min | 340,000 tested, 0.13% active; active = well fitted activation curve with a large enough effect; inconclusive = small, poorly fitted or top-dose-only effect, or another doubt; inactive = no such curve, though single readings can be large or run the other way; cell line not stated here;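 also: phosphodiesterase inhibitor Ro 20-1724 added with compounds to block cAMP breakdown; potency is read from the fitted curve at half-maximal effect; nearly all actives have a fitted effect of over 60% in size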
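Cells stably selected in G418 were plated at 2000/well, grown 16-24 hr, then given compounds in DMSO with the PDE inhibitor […] (300 uM solution added) for 30 min at 37C; cAMP was read by HTRF.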
gsp antagonist: gsp mutant antagonism. Potency, µM (doses to about 76.9 µM), inactives show top-dose activity change, negative = inhibition, hits mostly inhibitors. AID 624288. 340,000 tested, 0.4% active. gsp-mutant cells, cAMP HTRF, 30 min; calls by dose curve; cell line not stated here;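 also: intracellular cAMP measured with PDE inhibitor Ro 20-1724 present during compound exposure; potency is read from the fitted curve at half-maximal effect; % is scaled to controls: 0 for no effect and ±100 for the full control effect; nearly all actives have a fitted effect of over 65% in size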
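G418-selected cells were plated in DMEM/10% FBS for 16-24 h at 37C, then treated with compounds plus the PDE inhibitor […] (300 uM solution added) for 30 min at 37C. Intracellular cAMP was measured by HTRF after 30 min lysis at room temperature.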
RXFP1 antagonist: blocks the human relaxin receptor RXFP1. HEK293-RXFP1, relaxin-stimulated cAMP HTRF, 30 min; stronger effect = lower value. activity change, negative = inhibition, % at 57.5 µM. 350,000 tested, 0.59% active;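 active = activity change of -60% or lower, but not beyond a set lower limit; inconclusive = change between -60% and -40%, or beyond the set limit; inactive = change above -40%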; also: % is scaled to controls: 0 for no effect and ±100 for the full control effect
FBPA coupling cs: counter-screen for Giardia aldolase inhibitors: coupling enzyme system. coupling enzyme system counterscreen, AmpLite Red fluorescence. activity change, negative = inhibition, % at 58.2 µM, hits read low. 290,000 tested, 0.67% active. AID 2472; in the data active = activity change below about -30%; also: % is scaled to controls: 0 for no effect and ±100 for the full control effect
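Counterscreen of the coupled detection system alone, without aldolase: glyceraldehyde-3-phosphate coupling enzymes plus AmpLite Red readout. Compounds at 57.5 uM final, 10 min RT preincubation, 20 min RT reaction, fluorescence 525/598 nm.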
Numbers without * were called inactive; ? = inconclusive; · = not tested or not shown; [ ] = another dose, or the depositor's remark.

SMILES	RXFP1 agonist	Giardia kill	gsp ag	gsp antagonist	RXFP1 antagonist	FBPA coupling cs
CO[C@@]1(NC(=O)CSC(F)F)C(=O)N2C(C(=O)O)=C(CSc3nnnn3CCO)CO[C@@H]21	·	·	·	·	16.3	·
C(=C\c1ccccc1)/CN1CCN(C(c2ccccc2)c2ccccc2)CC1	0.9%	2.8	·	-1.0%	-40.0	3.2
COC(=O)C1=C(C)N(Cc2ccccc2)C2=C3C(=O)CCCC3[C@@](O)(C(=O)OC)C(=O)N2C1c1ccccc1 (stereo not given in full)	·	·	·	·	·	-1.5
COc1cccc2c1C(=O)c1c(O)c3c(c(O)c1C2=O)C[C@@](O)(C(=O)CO)C[C@@H]3O[C@H]1C[C@H](N)[C@@H](O)[C@H](C)O1	·	-21.7	·	?	·	·
O=C(NCC1CN(c2ccc(N3CCOCC3=O)cc2)C(=O)O1)c1ccc(Cl)s1 (stereo not given)	·	·	·	·	10.2	·
C[C@@H]1/C=C\CC(=O)OC[C@H](C)C(=O)N[C@@H](Cc2ccccc2)C(=O)OC1	·	·	·	·	·	-1.5
CC(C)N1CCc2c(sc(NC(=O)c3ccc4ccccc4c3)c2C(N)=O)C1	-2.6%	2.6	27.9%	0.0%	-73.8*	·
N#C/C(=N\Nc1cccc(Cl)c1)C(=O)c1ccccc1	2.1%	-9.6	0.1%	15.8µM*	2.1	-2.6
CC1CCN(C(=O)c2ccc3c(c2)C(=O)c2ccccc2-3)CC1	·	·	-61.6%	·	-1.6	·
COc1ccccc1CNC(=O)COC(=O)c1ccc(Cl)c(N)c1	-5.1%	-0.5	-8.6%[15.4 µM]	11.2µM*	-11.7	-2.4
Cc1c(C(=O)N2CCCC2)sc(NC(=O)c2ccccc2)c1C#N	1.5%	14.0	-6.3%	?	-3.8	1.0
COc1ccc(-n2nc(C(=O)NCCc3ccc(OC)c(OC)c3)c3c4ccccc4n(C)c3c2=O)cc1	6.9%	11.7	·	·	-3.3	·
CN1c2ccccc2C(O)=C(C(=S)Nc2ccccc2)S1(=O)=O	-0.1%	-17.1	4.0%	?	14.8	9.0
O=[N+]([O-])c1ccc(CN2CCN(c3ccccc3)CC2)o1	-3.9%	-92.1*	-32.7%	7.4%	7.6	-1.9
Cc1cc(/C=C2\SC(=S)NC2=O)c(C)n1-c1cccc(O)c1	1.4%	?	-1.7%	-23.5%	-15.1	0.3
COc1ccc(OCc2cc(C(=O)N(C)C3CCOCC3)no2)c2ccccc12	0.9%	1.4	10.4%	1.1%	9.7	-36.8*
CSc1ccc(S(=O)(=O)N2CCC(C(=O)NC3CC3)CC2)cc1	1.1%	-2.6	11.9%[15.4 µM]	5.6%	2.5	-1.7
Cc1cccc(N2CCN(C(=O)c3cc4c(=O)n(C)c5ccccc5c4n3C)CC2C)c1 (stereo not given)	-0.6%	11.2	-9.6%	?	-77.1*	-21.3
O=C(c1nnsc1S(=O)(=O)c1ccc(Cl)cc1)N1CCOCC1	-1.5%	24.3	0.5%[15.4 µM]	2.2%	20.6	2.3
Cc1ccc(NC(=O)C2CCCN(S(=O)(=O)c3cccnc3)C2)c(C)c1 (stereo not given)	0.2%	-0.9	-3.9%	3.9%	4.6	-0.2
COC(=O)CN1C(=O)C(O)(c2c(C)[nH]c3ccccc23)c2ccccc21 (stereo not given)	0.3%	·	·	·	-5.3	·
COCOCCn1cc(CN2CCS(=O)(=O)N(Cc3ccc(-c4ccccc4)cc3)C(C(C)C)C2=O)nn1 (stereo not given)	·	·	15.9%	·	9.1	·
CC1COC2=C1C(=O)C(=O)c1c2ccc2c1CCCC2(C)C (stereo not given)	·	·	·	·	·	-36.3*
COc1ccc(-n2nc(C(=O)NCC(=O)NCCCN3CCOCC3)c3ccccc3c2=O)cc1	15.8µM*	-16.3	?	15.4%	31.6	2.1
CC1(C)CC(=O)C(C(C2=C(O)CC(C)(C)CC2=O)c2ccc(Br)s2)C(=O)C1 (stereo not given)	0.4%	7.4	?	-25.2%	-99.0*	11.8
SMILES	RXFP1 agonist	Giardia kill	gsp ag	gsp antagonist	RXFP1 antagonist	FBPA coupling cs
CC(C)(C)C(=O)Nc1cc2nn(-c3ccccc3)nc2cc1Cl	12.3%	-92.9*	6.6%	12.3%	-4.0	0.3
C=CCOc1nc2sc(C)c(C)c2c(=O)n1-c1ccccc1	-0.5%	5.2	?	4.7%	-2.3	0.3
O=C(c1n[nH]c2ccccc12)N1CCOCC1	0.3%	14.2	-17.1%	-11.6%	-6.0	-2.2
COc1cccc(C2=C(C(C)=O)Sc3nncn3N2C(C)=O)c1	4.3%	·	·	·	-17.7	·
Cc1csc(CNc2ncnc3ccc(-c4ccco4)cc23)c1	0.5%	·	·	·	·	·
CC(=O)N1CCc2cc(S(=O)(=O)NCCC(=O)N3CCc4ccccc4C3)ccc21	0.2%	4.4	12.8%	39.8µM*	1.4	-0.2
CCCCN(CCCC)c1nc(-c2ccccc2)nc2ccccc12	-1.1%	·	·	·	-1.1	·
c1ccc(OCCn2c(-c3ccco3)nc3ccccc32)cc1	1.0%	1.8	2.8%	-17.8%	-3.9	-3.6
Cc1ccc(OCC(=O)Nc2cccc(S(=O)(=O)N3CCCC3)c2)cc1C	·	·	-1.3%	·	-1.6	·
COCCN(CCOC)c1nc(-c2ccc(C)cc2)nc2ccccc12	3.3%	-25.9	-16.3%	28.2µM*	?	-1.6
CCOC(=O)c1sc(NC(=O)CCC(=O)O)nc1C	-0.3%	-15.5	?	4.1%	-85.2*	3.3
CN1C(=O)C(N=Nc2ccc([N+](=O)[O-])cc2)SC1=S (stereo not given)	·	?	?	31.6µM*	-20.5	·
CC(=O)Oc1ccc2c(c1)CC[C@@H]1[C@@H]2CC[C@]2(C)[C@@H](O)CC[C@@H]12	·	·	·	·	-21.7	·
COc1ccc(N=Cc2[nH]c3ccccc3c2O)cc1	-3.2%	-26.3	-66.6%	-9.3%	-7.0	-38.0*
CCOC(=O)c1ccc(N2CCN(C(C)=O)CC2)c(NC(=O)c2cccnc2)c1	7.3%	-5.0	6.5%	50.1µM*	0.4	-0.8
O=C(COC(=O)CNS(=O)(=O)c1ccc(Br)cc1Cl)NC1CCCC1	0.5%	11.2	-31.4%[15.4 µM]	-5.9%	-93.0*	·
Cc1cc(C)n(C)c(=O)c1C#N	2.5%	-4.6	1.4%	6.9%	11.2	0.3
CCO/C=C1/C(=O)N(Cc2ccccc2)C(=O)c2ccccc21	-0.5%	-2.5	-11.8%	8.3%	3.9	-44.4*
COc1ccc(CNC(=O)CSc2ccsc2[N+](=O)[O-])cc1	0.2%	?	1.2%	-2.4%	5.3	1.3
CSc1ccc(CN2CCC(CO)(Cc3ccc(Cl)cc3)CC2)cc1	-1.1%	10.5	-3.5%	18.9%	-81.4*	8.7
